Source: PubChem BioAssay
CHT allo act: CHT positive allosteric modulators, primary screen, cell-based, membrane potential dye, choline EC20; High affinity choline transporter 1 (Homo sapiens), Q9GZV3; CHT-expressing cells; hits give high values; LV-AA mutant CHT in HEK293 cells; B-score at 10 µM; 310,000 tested, 0.49% active;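 active means initial fluorescence not abnormally high and integrated response B-score, plate-corrected, over 3 SD above library mean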
TMEM16A inh: TMEM16A chloride channel inhibitors, primary screen, cell-based, HTS; 310,000 tested, 1.2% active; Anoctamin-1 (Mus musculus), Q8BHY3; normalized B-score (activity score, 25-100; higher = stronger inhibition) at 10 µM; HEK293 TMEM16A/YFP iodide influx fluorescence, ionomycin;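 active means ratio plate-corrected score three or more library SD toward inhibition, starting fluorescence score within five deviations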;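 further: score derived from kinetic fluorescence span divided by baseline fluorescence per well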
IDE cell activ: human IDE activators in live cells, primary screen, fluorescence polarization, HEK cells, FAbeta-B substrate. FAbeta-B cleavage; 0% vehicle, 100% cell-free pure enzyme wells. activation, % at 5.96 µM. AID 493087, 2011. 340,000 tested, 0.073% active;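 active means activation above the mean of all tested compounds plus 3 SD, set per screening campaign, cut at about 17% in these data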
IDE inh: human IDE inhibitors in live cells, primary screen, fluorescence polarization, HEK cells, FAbetaB substrate. Insulin-degrading enzyme (Homo sapiens), P14735. AID 434962, 2010. FAbetaB cleavage. 320,000 tested, 0.41% active. inhibition, % at 5.59 µM;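 active means percent inhibition above the average of all tested compounds plus 3 SD, set per screening campaign, cut at about 16% in these data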;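 further: IDE supplied by intact live HEK cells; FP after avidin binding of uncleaved biotin substrate so inhibition keeps polarization high; 0% = DMSO wells and 100% = 60 µM reference IDE inhibitor Ii1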
CHT block: inhibitors of human choline transporter CHT. High affinity choline transporter 1 (Homo sapiens), Q9GZV3. CHT-expressing cells, membrane potential dye, choline response; hits give low values. B-score at 10 µM. 310,000 tested, 0.86% active. AID 488975, 2010;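 active means B-score over 3 SD under the library average, and starting fluorescence ratio not unusually high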;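 further: choline stimulus applied at its EC90 after an EC20 pre-addition; B-score computed on integrated fluorescence ratio after choline addition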
ANO1 activ: TMEM16A chloride channel activators or potentiators, primary screen, cell-based, HTS. Anoctamin-1 (Mus musculus), Q8BHY3. HEK293 TMEM16A/YFP-H148Q/I152L, iodide quench fluorescence; hits give low values. B-score at 10 µM. 340,000 tested, 0.3% active. AID 623877, 2012;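 active means fluorescence-ratio B-score plate-corrected deviation score at least 3 library SD below zero, with starting fluorescence score within 5 deviations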;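 further: channel opened by trigger with iodide after compound preincubation; score built on the fluorescence ratio of max minus min over baseline; more negative score means more quench and so TMEM16A activation or potentiation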
CHT activ conf: CHT activators, confirmation, cell-based, membrane potential dye, duplicate; shares compounds with CHT allo act; CHT-expressing cells, membrane potential dye fluorescence (FDSS); % of choline EC20–EC90 response window; HEK293 expressing CHT LV-AA mutant; choline added at its EC20; activation, % at 10 µM; 2,500 tested, 91% active; AID 504833, 2011;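 active means primary screen active, with duplicate mean activation above negative control mean plus 3 SD, cut at about 11% in these data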
HEK293 MP dye: membrane potential response in parental HEK293 cells, counter-screen for CHT activator project, cell-based, membrane potential dye; shares compounds with CHT allo act; membrane potential dye fluorescence (FDSS); measured after EC20 choline addition; ratio readout change at 10 µM, hits read low; 2,500 tested, 62% active; AID 623908, 2012;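 active means duplicate-averaged ratio beyond 3 SD from buffer wells, up or down, though filed actives are nearly all decreases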
* = called active by the depositor; i = inactive; . = not tested or not shown. Compounds with a hit are over-represented: about 2.7% of the library has one in this group of screens.

SMILES	CHT allo act	TMEM16A inh	IDE cell activ	IDE inh	CHT block	ANO1 activ	CHT activ conf	HEK293 MP dye
CCc1c(C)c(C#N)c2nc3ccccc3n2c1NCc1ccco1	i	i	-3	0	i	i	11*	i
S=c1[nH]nc(-c2ccncc2)n1/N=C/c1cn(-c2ccccc2)nc1-c1ccccc1	i	i	.	2	i	i	.	.
Cc1nn(S(=O)(=O)c2ccc(Cl)cc2)c(C)c1Sc1ccc([N+](=O)[O-])cc1	i	i	1	-3	i	i	.	.
CC1CCC(C(C)C)C(OC(=O)C[n+]2cc(-c3ccc(Cl)cc3)n3c2CCCCC3)C1 (centres undefined)	13*	i	8	-1	i	i	64*	i
CCCCCn1c(CN2CCN(C)CC2)nc2c1c(=O)n(C)c(=O)n2C	i	i	-1	3	i	i	46*	-36*
CSc1nnc(-c2ccccc2N=Cc2c(C)[nH]n(-c3ccc4ccccc4c3)c2=O)c(=O)[nH]1	8.3*	i	-4	3	i	i	24*	i
Cc1cc(-c2ccccc2)cc(-c2ccccc2)[n+]1C	6.8*	i	3	4	i	i	79*	-23*
CN(Cc1ccccc1)C(=O)c1nc[nH]c1C(=O)N(C)Cc1ccccc1	.	.	-1	0	.	i	.	.
COc1ccc(C(CC(=O)N2CCOCC2)c2c(OC)cc(OC)c3c(-c4ccccc4)cc(=O)oc23)cc1 (centres undefined)	i	i	-1	8	i	i	.	.
CN(C)CCNC(=O)c1onc(CSc2ccncc2)c1C(=O)NCCN(C)C	i	i	2	-1	i	i	50*	-58*
COc1ccc(OC)c2c(C)cc(NCCN3CCOCC3)nc12	9.2*	i	-1	7	i	i	65*	-60*
CCOC(=O)N1CCN(c2nc(-c3cccs3)nc3ccccc23)CC1	6.7*	i	-4	-4	i	i	30*	i
CCCOc1c(OC)cccc1C1CC(=O)Nc2cc3c(cc21)OCCO3 (centres undefined)	i	i	1	2	i	i	10	i
CCOC(=O)c1c(C)n(-c2ccccc2)c2ccc(OCCN(C)C)cc12	i	i	-2	1	i	i	31*	i
CCCCn1c(=O)[nH]c2nc3cc(N)ccc3nc2c1=O	i	i	3	10	i	i	.	.
CCOc1ccccc1/C=N/NC(=O)c1nnn(-c2nonc2N)c1CN1CCC(C)CC1	i	i	5	-1	i	i	.	.
CCOC(=O)c1c(C)[nH]c(C)c1S(=O)(=O)N(C)CC(=O)Nc1cccc(C)c1	i	i	5	4	i	i	.	.
CCCCn1cnc2cc(NCc3ccncc3)ccc21	i	i	4	-3	i	i	43*	-43*
O=C(c1ccc(CSc2nc3ccncc3[nH]2)cc1)N1CCCCCC1	i	i	-2	0	i	i	.	.
CCOc1cc(C2C(C(=O)OC)=CN(Cc3ccc(Cl)cc3)C=C2C(=O)OC)ccc1O	i	i	4	1	i	i	20*	i
Cc1cc(C)cc(NC(=O)CN2CCC(NC(=O)c3ccccc3F)CC2)c1	i	i	5	-2	i	i	.	.
Cc1cc(N2CCCCC2)nc2ccccc12	i	i	7	-1	i	i	.	.
